Compound activity as filed in PubChem.
sPLA2-III inh: Blocks human group III sPLA2 activity | Q9NZ20 | QFRET BODIPY PC-A2 liposome hydrolysis, fluorescence | inhibition, % at 12.2 µM | 370,000 compounds, 0.56% hits | AID 743126;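 active = inhibition above mean plus 3 SD of compounds lying within the high and low control bounds, cut at about 19% in these data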;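 also: 0% = median of test compound wells and 100% = no enzyme DMSO wells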
PLC-gamma1 inh: PLC-gamma1 (human) inhibition, primary screen; P19174; purified PLC-gamma1, fluorogenic substrate, fluorescence; inhibition, % at 12.2 µM; 370,000 compounds, 0.84% hits; in the data active = inhibition above about 9.5%
DAGLB inh: blocks human DAGLB lipase activity; Q8NCG7; HEK293T DAGLB membrane lysate, EnzChek fluorogenic substrate; inhibition, % at 5.17 µM; 340,000 compounds, 0.059% hits; AID 504411; in the data active = inhibition above about 34%;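 also: 0% = enzyme with vehicle and 100% = wells lacking enzyme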
PLC-beta3 inh: inhibitors of human phospholipase C beta3 | Purified PLC-beta3, fluorogenic substrate, fluorescence | AID 720704 | inhibition, % at 12.2 µM | Q01970 | 370,000 compounds, 0.18% hits; in the data active = inhibition above about 11%;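 also: 0% = median of compound wells on plate and 100% = full blocker control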
hGIII sPLA2 conf: human GIII-sPLA2 inhibition, confirmation. shares compounds with sPLA2-III inh. recombinant hGIII-sPLA2, BODIPY PC-A2 QFRET fluorescence. inhibition, % at 12.2 µM. 2,000 compounds, 34% hits. AID 743280;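 active = mean inhibition across triplicates above the hit cutoff set in the earlier primary screen, cut at about 19% in these data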;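 also: 0% = enzyme with DMSO and 100% = DMSO wells lacking enzyme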
BODIPY interf: 535nm fluorescence interference, HGIII-sPLA2 counter-screen. shares compounds with sPLA2-III inh. BODIPY FL product fluorescence interference, QFRET. inhibition, % at 12.2 µM. 2,000 compounds, 8.5% hits. AID 743282;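 active = average inhibition above the solvent-only control mean plus 3 SD, cut at about 6% in these data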;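 also: 0% = DMSO with substrate plus product and 100% = DMSO with substrate alone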
The depositor's hits bear a star. Shown are actives, neighbours in structure and some others; about 1.5% of the full set was active somewhere.

How did CC(=O)C(C(C)=O)C1(O)C(=O)c2ccccc2C1=O do in these assays?
sPLA2-III inh: 22*; PLC-gamma1 inh: 3; DAGLB inh: -15; PLC-beta3 inh: 0; hGIII sPLA2 conf: -5; BODIPY interf: -4

How did Cc1ccccc1CN1CCCCC(NC(=O)c2c(F)cccc2F)C1=O (stereo not drawn) do in these assays?
sPLA2-III inh: 9; PLC-gamma1 inh: 0; PLC-beta3 inh: 1

What do the screens show for `O=C1c2ccccc2C(=O)N1c1cccc2cccnc12`?
sPLA2-III inh: 22*; PLC-gamma1 inh: 3; DAGLB inh: 0; PLC-beta3 inh: -5; hGIII sPLA2 conf: -2; BODIPY interf: -6

What do the screens show for `CC(CCN1CCC(C(O)(c2ccccc2)c2ccccc2)CC1)Oc1ccc(F)cc1` (stereo not drawn)?
sPLA2-III inh: -11; PLC-gamma1 inh: 2; PLC-beta3 inh: 3

How did CNCC(=O)Nc1ccc(Cl)c(C(F)(F)F)c1 do in these assays?
sPLA2-III inh: -1; PLC-gamma1 inh: 2; DAGLB inh: -1; PLC-beta3 inh: 0

What do the screens show for `Cc1ccc(S(=O)(=O)CNC(=S)c2ccc3ccccc3c2)cc1`?
sPLA2-III inh: 20*; PLC-gamma1 inh: -3; DAGLB inh: 2; PLC-beta3 inh: 1; hGIII sPLA2 conf: 24*; BODIPY interf: 0

What do the screens show for `CC(C)Cn1c(-c2csc3ccccc23)n[nH]c1=S`?
sPLA2-III inh: 13; PLC-gamma1 inh: -2; DAGLB inh: -2; PLC-beta3 inh: 2

Results for COc1ccccc1Cn1[nH]nnc1=S ?
sPLA2-III inh: 22*; PLC-gamma1 inh: 0; DAGLB inh: 1; PLC-beta3 inh: -10; hGIII sPLA2 conf: 13; BODIPY interf: -2

How did Cc1ccc(NC(=O)C2CCCC2)c(Br)c1 do in these assays?
sPLA2-III inh: -4; PLC-gamma1 inh: 1; DAGLB inh: -3; PLC-beta3 inh: 0

Results for FC(F)(F)c1cccc(N2CCN(C3=Nc4ccccc4Sc4ccccc43)CC2)c1 ?
sPLA2-III inh: 6; PLC-gamma1 inh: 1; PLC-beta3 inh: -2

How did CCCC(=O)NC(c1ccc(C(C)C)cc1)c1ccc2cccnc2c1O (stereo not drawn) do in these assays?
sPLA2-III inh: 20*; PLC-gamma1 inh: -7; DAGLB inh: 16; PLC-beta3 inh: -16; hGIII sPLA2 conf: 18; BODIPY interf: -12

Results for O=C(NNC(=S)Nc1ccc(Br)cc1)c1ccc(N2CCOCC2)c([N+](=O)[O-])c1 ?
sPLA2-III inh: 25*; PLC-gamma1 inh: 2; DAGLB inh: 16; PLC-beta3 inh: 0; hGIII sPLA2 conf: 30*; BODIPY interf: 11*

Results for O=C(Nc1ccccc1)Nc1ccc(Nc2ccccc2)cc1 ?
sPLA2-III inh: 25*; PLC-gamma1 inh: 2; PLC-beta3 inh: 10; hGIII sPLA2 conf: 6; BODIPY interf: 0

How did Nc1cc(Oc2cccnc2)cc([N+](=O)[O-])c1 do in these assays?
sPLA2-III inh: 5; PLC-gamma1 inh: 4; DAGLB inh: 2; PLC-beta3 inh: 3

How did Cn1c(CBr)c(C(=O)c2ccc([N+](=O)[O-])cc2)c(=O)n(C)c1=O do in these assays?
sPLA2-III inh: 22*; PLC-gamma1 inh: -1; DAGLB inh: 2; PLC-beta3 inh: -5; hGIII sPLA2 conf: 5; BODIPY interf: -4

How did CNC(=S)N1CCN(c2nc(-c3ccc(F)cc3)cs2)CC1 do in these assays?
sPLA2-III inh: 20*; PLC-gamma1 inh: -5; DAGLB inh: -2; PLC-beta3 inh: -9; hGIII sPLA2 conf: 14; BODIPY interf: -1

Results for COCCCNC(=O)CN(Cc1ccc(Cl)cc1)S(C)(=O)=O ?
sPLA2-III inh: 21*; PLC-gamma1 inh: 2; DAGLB inh: -1; PLC-beta3 inh: 3; hGIII sPLA2 conf: 6; BODIPY interf: -7

Results for Cc1ccccc1NC(=S)NC(=O)c1cncc(Br)c1 ?
sPLA2-III inh: 23*; PLC-gamma1 inh: 1; DAGLB inh: -12; PLC-beta3 inh: 4; hGIII sPLA2 conf: 7; BODIPY interf: 2

What do the screens show for `O=C(NNc1nc(-c2ccccc2)cs1)c1ccccc1`?
sPLA2-III inh: 35*; PLC-gamma1 inh: -6; DAGLB inh: -1; PLC-beta3 inh: -13; hGIII sPLA2 conf: 33*; BODIPY interf: 7.3*

What do the screens show for `COc1cccc(CNCc2ccc(OC)c3ccccc23)c1OC`?
sPLA2-III inh: -9; PLC-gamma1 inh: 5; DAGLB inh: -1; PLC-beta3 inh: -3

How did C[C@H]1[C@@H](OC(=O)NC2CCCCC2)CC[C@@]23CCCN2C(=O)CCC[C@@H]13 do in these assays?
sPLA2-III inh: 7; PLC-gamma1 inh: 1; PLC-beta3 inh: 0

Results for O=C(c1ccc(N2CCOCC2)c([N+](=O)[O-])c1)N1CCCCC1 ?
sPLA2-III inh: 2; PLC-gamma1 inh: 0; DAGLB inh: 2; PLC-beta3 inh: -6

Results for CC(C)CN(C(=O)C1CCC1)c1c(N)n(Cc2ccccc2)c(=O)[nH]c1=O ?
sPLA2-III inh: 20*; PLC-gamma1 inh: 2; DAGLB inh: 0; PLC-beta3 inh: -7; hGIII sPLA2 conf: 2; BODIPY interf: -7

What do the screens show for `CCc1c(C)sc(NC(=O)c2cccs2)c1C#N`?
sPLA2-III inh: 20*; PLC-gamma1 inh: -88; DAGLB inh: -1; PLC-beta3 inh: -190; hGIII sPLA2 conf: 25*; BODIPY interf: -3

What do the screens show for `O=C(NNC(=S)NC1CC2C=CC1C2)c1cccnc1` (stereo not drawn)?
sPLA2-III inh: 22*; PLC-gamma1 inh: 2; PLC-beta3 inh: 3; hGIII sPLA2 conf: 21*; BODIPY interf: -8

What do the screens show for `C=CCNC(=O)/C(=C/c1cn(-c2ccccc2)nc1-c1cccc([N+](=O)[O-])c1)NC(=O)c1ccccc1`?
sPLA2-III inh: 21*; PLC-gamma1 inh: 4; DAGLB inh: -3; PLC-beta3 inh: -3; hGIII sPLA2 conf: -12; BODIPY interf: -24

Results for CCN(CC)c1ccc(C=Nc2ccccc2C)c(O)c1 ?
sPLA2-III inh: 20*; PLC-gamma1 inh: -62; DAGLB inh: 2; PLC-beta3 inh: -67; hGIII sPLA2 conf: 10; BODIPY interf: -3

Results for CN(C)c1cccc(/C=C2\CC3(OC(=O)c4cccc(F)c4)CCCN2C3)c1 (stereo not drawn) ?
sPLA2-III inh: 10; PLC-gamma1 inh: 3; PLC-beta3 inh: -2

What do the screens show for `COc1cc(OC)nc(NC(=O)C(C)C)n1`?
sPLA2-III inh: 20*; PLC-gamma1 inh: 6; DAGLB inh: 1; PLC-beta3 inh: 6; hGIII sPLA2 conf: 3; BODIPY interf: 0

What do the screens show for `CCOC(=O)[C@H]1[C@H]2COc3cc(OC)ccc3[C@@H]2N2C(=O)c3ccc(C)cc3NC(=O)[C@@]12C`?
sPLA2-III inh: 25*; PLC-gamma1 inh: 3; DAGLB inh: -2; PLC-beta3 inh: -5; hGIII sPLA2 conf: 13; BODIPY interf: -10
